This is an account of results in PubChem BioAssay (Tox21).

Unmarked numbers belong to inactive results. Results filed as inconclusive are left out. Calls of active or inactive are those of the source. Unless noted, the call rests on the fitted dose curve; in most records, active means well fitted curve in the direction sought with a large enough effect in the repeat runs; inconclusive means weak or mixed curves; inactive means no such curve, though single readings can be large; an effect the other way counts as inactive or inconclusive.

Assay [1] addresses Thyrotropin-releasing hormone receptor (Homo sapiens) (UniProt P34981). The experiment in a line: qHTS assay to identify small molecule agonists of the thyrotropin-releasing hormone receptor (TRHR) signaling pathway (AID 1346891; calls by dose curve;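 further: HEK293 cells expressing TRHR with calcium dye readout; series mostly up to about 58 µM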). Put shortly:
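Compounds were tested as agonists at 15 concentrations, in triplicate, on TRHR-Hek293 cells; calcium-sensitive dye fluorescence was recorded for 3 min following addition.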
In general terms: In qHTS, concentration-response curves come from the screen itself.

Assay [2] in a line: Human pregnane X receptor (PXR) small molecule agonists, qHTS cell viability counter screen (AID 1346977). Further: nearly all actives have a fitted effect of over 50% in size. Put shortly: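 Viability counter screen: CellTiter-Fluor signal in PXR-Luc HepG2 cells, 24hr compound exposure, 37C, 5% CO2.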
Assay [3] is described as follows: Caspase-3/7 induction in HepG2 cells by small molecules, qHTS assay (AID 1346978). Further: nearly all actives have a fitted effect of over 15% in size. Put shortly:
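Wild-type HepG2 cells (2,000/well) were settled 5 h at 37 C, 5% CO2, then exposed to compounds in DMSO for 17 h. Caspase-3/7 activity was read by luminescence 30 min after adding Caspase-Glo 3/7 reagent at room temperature.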

Assay [4] can be described thus: Caspase-3/7 induction in CHO-K1 cells by small molecules, qHTS cell viability counter screen (AID 1346979). Further: nearly all actives have a fitted effect of over 35% in size. In outline: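 Viability readout by fluorescence (CellTiter-Fluor) on wild-type CHO-K1 cells exposed for 16hr at 37C and 5% CO2 to compounds delivered in DMSO; reagent incubated 1hr before reading.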
Assay [5] in a line: Caspase-3/7 induction in CHO-K1 cells by small molecules, qHTS assay (AID 1346980). Further: nearly all actives have a fitted effect of over 15% in size. Put shortly: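 Wild-type cells were seeded at 1,500 per well and settled 5 hr at 37 C, 5% CO2, then exposed to DMSO-dissolved compounds for 17 hr. Caspase-Glo 3/7 reagent was added, and luminescence was read after 30min at room temperature.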
Assay [6] in a line: Caspase-3/7 induction in HepG2 cells by small molecules, qHTS cell viability counter screen (AID 1346981). Further: series mostly up to about 92 µM; nearly all actives have a fitted effect of over 30% in size. Put shortly:
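Steps: seed 2,000 HepG2 cells per well; incubate 5 hr at 37 C; pin-add compounds in DMSO; incubate 16 hr; add CellTiter-Fluor; after 1 hr at 37 C and 5% CO2, read fluorescence.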

Assay [7] deals with Nuclear receptor subfamily 1 group I member 2 (Homo sapiens) (UniProt O75469). Briefly: Human pregnane X receptor (PXR) small molecule agonists, qHTS assay (AID 1346982). Further: nearly all actives have a fitted effect of over 35% in size. Put shortly: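 Agonist mode qHTS: PXR-Luc HepG2 cells plated 5 hr before DMSO-dissolved compounds were pinned in, cultured 24 hr at 37 C, 5% CO2; ONE-Glo luminescence readout.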
The target of assay [8] is Nuclear receptor subfamily 1 group I member 2 (Rattus norvegicus) (UniProt Q9R1A7). The experiment in a line: Rat pregnane X receptor (rPXR) activation by small molecules, qHTS assay (AID 1346983). Further: nearly all actives have a fitted effect of over 20% in size. Conditions: rPXR luciferase reporter cells, One-Glo luminescence, 24 h; hits give high values. In outline: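 Cell-based rPXR luciferase reporter assay, 2,000 cells per well, rested 5hr at 37 C before compound addition in DMSO, then 24 hr at 37 C. One-Glo reagent was added and luminescence read after 30 min at room temperature.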

For assay [9], the target named is Nuclear receptor subfamily 1 group I member 2 (Homo sapiens) (UniProt O75469). The experiment in a line: CYP3A4 induction through human pregnane X receptor (PXR) by small molecules, qHTS assay (AID 1346984). Further: nearly all actives have a fitted effect of over 40% in size. Further: potency means the concentration at half of the fitted maximal effect. Put shortly:
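Steps: seed DPX-2 cells, 5 hr at 37C; pin-transfer compounds; 24 hr at 37C; add Luciferin-IPA (3uM final), 3 hr at 37C; add One-Glo, 30 min RT; read luminescence.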

Assay [10] shares this target. Briefly: Human pregnane X receptor (PXR) activation by small molecules, qHTS assay (AID 1346985). Further: nearly all actives have a fitted effect of over 40% in size. Further: potency means the concentration at half of the fitted maximal effect. Put shortly: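 DPX-2 cells (HepG2 co-transfected with a PXR response element and a CYP3A4-promoter luciferase construct) were seeded at 2,000 per well, rested 5 hr at 37C, then exposed to DMSO-dissolved compounds for 24 hr. Activation was read as luciferase luminescence.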
On the % scale 0 is the no-effect control and ±100 the full control effect.

Thyrotropin-releasing hormone receptor (Homo sapiens), sequence (P34981 whole entry, looked up): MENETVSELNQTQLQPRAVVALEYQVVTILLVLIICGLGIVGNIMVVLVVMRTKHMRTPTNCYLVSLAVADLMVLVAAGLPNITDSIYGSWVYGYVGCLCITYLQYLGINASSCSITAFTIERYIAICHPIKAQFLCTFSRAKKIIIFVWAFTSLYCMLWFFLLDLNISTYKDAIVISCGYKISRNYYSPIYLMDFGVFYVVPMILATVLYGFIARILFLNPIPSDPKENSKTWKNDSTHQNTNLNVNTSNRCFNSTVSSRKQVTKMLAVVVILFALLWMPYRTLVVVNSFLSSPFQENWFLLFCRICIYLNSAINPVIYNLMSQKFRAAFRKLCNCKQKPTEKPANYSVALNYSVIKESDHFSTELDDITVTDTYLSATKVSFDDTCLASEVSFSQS
Nuclear receptor subfamily 1 group I member 2 (Rattus norvegicus), sequence (Q9R1A7 whole entry, looked up): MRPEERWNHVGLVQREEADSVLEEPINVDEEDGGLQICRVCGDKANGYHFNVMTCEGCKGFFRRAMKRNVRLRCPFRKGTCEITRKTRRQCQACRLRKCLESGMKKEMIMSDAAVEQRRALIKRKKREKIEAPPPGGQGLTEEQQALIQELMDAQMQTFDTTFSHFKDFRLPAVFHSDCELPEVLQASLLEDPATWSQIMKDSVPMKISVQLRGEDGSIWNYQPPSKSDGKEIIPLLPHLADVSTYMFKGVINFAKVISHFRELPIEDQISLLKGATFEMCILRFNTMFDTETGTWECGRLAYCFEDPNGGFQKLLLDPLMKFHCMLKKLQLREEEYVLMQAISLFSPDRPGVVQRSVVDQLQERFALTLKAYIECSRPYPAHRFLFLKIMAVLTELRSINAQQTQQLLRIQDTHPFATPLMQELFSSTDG
Nuclear receptor subfamily 1 group I member 2 (Homo sapiens), sequence (O75469 whole entry, looked up): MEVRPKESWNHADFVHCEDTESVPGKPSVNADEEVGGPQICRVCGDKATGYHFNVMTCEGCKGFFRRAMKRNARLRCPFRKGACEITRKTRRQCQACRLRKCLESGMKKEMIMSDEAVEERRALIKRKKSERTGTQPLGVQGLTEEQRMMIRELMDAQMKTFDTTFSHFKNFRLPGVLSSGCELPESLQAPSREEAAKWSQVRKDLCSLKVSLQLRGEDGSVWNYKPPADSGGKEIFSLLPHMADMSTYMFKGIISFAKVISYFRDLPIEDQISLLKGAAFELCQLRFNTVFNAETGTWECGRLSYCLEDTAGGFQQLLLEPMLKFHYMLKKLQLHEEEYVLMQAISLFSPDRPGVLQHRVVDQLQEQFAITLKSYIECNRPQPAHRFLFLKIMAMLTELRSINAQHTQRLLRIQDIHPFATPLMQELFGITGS

In the case of `Cn1cc(S(C)=O)c(=O)c2ccc(F)cc21` (stereo not drawn), the result in [1] and in assay [5] was inactive. In addition, the Potency entry in [2], in [3], in [4], in assay [6] and in assay [7] was “inactive” in each case.

`CC(C)NCC(O)c1ccc(NS(C)(=O)=O)cc1` (stereo not drawn): the compound was called inactive in assay [1] and in [5]. In addition, the Potency entry in [2], in assay [3], in assay [4], in assay [6], in assay [7] and in [9] was “inactive” each time. The Potency entry in [10] was “inactive”. Besides, the max activation in assay [8] is -1.64%.

For `CC(C)c1cc2c(cc1S(=O)(=O)O)[C@@]1(C)CCC[C@@](C)(C(=O)O)[C@@H]1CC2`, the compound was classed as inactive in assay [1] and in assay [5]. Further, the Potency entry in assay [2], in [3], in assay [4], in assay [6], in assay [7] and in assay [9] was “inactive” throughout. Further, the Potency result in assay [10] is “inactive”. For the same compound, the max activation in assay [8] was 2.4%.

Turning to `CC1=CC(C)C(C=O)CC1` (stereo not drawn), the result in assay [1] and in assay [5] was inactive. Besides, the Potency result in [2], in [3], in assay [4], in assay [6] and in assay [7] was “inactive” each time.

With `FC(F)OC(Cl)C(F)(F)F` (stereo not drawn), the result in assay [1] and in [5] was inactive. The Potency entry in assay [2], in assay [3], in assay [4], in assay [6], in [7] and in assay [9] was “inactive” throughout. Further, the Potency entry in [10] is “inactive”. Besides, the max activation in [8] was -3.14%.

Regarding `COC(=O)CCSCCC(=O)OC`, the outcome in assay [1] and in assay [5] was inactive. Besides, the Potency result in assay [2], in assay [3], in [4], in assay [6] and in assay [7] was “inactive” throughout.

In the case of `C[C@@H]1CCN(C(=O)[C@H](CCCN=C(N)N)NS(=O)(=O)c2cccc3c2NC[C@H](C)C3)[C@@H](C(=O)O)C1`, the call in [1] and in assay [5] was inactive. Besides, the Potency result in assay [2], in [3], in assay [4], in assay [6], in assay [7] and in assay [9] was “inactive” each time. Besides, the Potency entry in [10] was “inactive”. In assay [8], the max activation was -0.172%.

For the compound `O=C(CCCN1CCC(O)(c2cccc(C(F)(F)F)c2)CC1)c1ccc(F)cc1`, the result in [1] and in [5] was inactive. Further, the Potency entry in [2], in [3], in [4], in assay [6] and in assay [7] was “inactive” in each case. Besides, in assay [8], the max activation was 1.11%. The Potency in assay [9] is 4.47 µM (active); in [10], 12.6 µM (active).

Turning to `CCOC(=O)[C@H](CCc1ccccc1)N[C@@H](C)C(=O)N1[C@H](C(=O)O)C[C@@H]2CCC[C@@H]21`, the result in [1] and in [5] was inactive. Also, the Potency result in assay [2], in [3], in assay [4], in assay [6], in assay [7] and in assay [10] was “inactive” in each case. Further, in assay [8], the max activation was -3.39%.

`C/C=C(\C)C#N`: the call in assay [1] and in [5] was inactive. The Potency entry in assay [2], in assay [3], in assay [4], in assay [6] and in [7] was “inactive” each time.

As for `O=c1n(CCO)c(=O)n(CCO)c(=O)n1CCO`, the outcome in [1] and in assay [5] was inactive. Moreover, the Potency result in assay [2], in [3], in [4], in [6] and in [7] was “inactive” throughout.

In the case of `C[N+](C)(C)CC(O)CC(=O)[O-]` (stereo not drawn), the call in assay [1] and in assay [5] was inactive. The Potency result in assay [2], in assay [3], in assay [4] and in [6] was “inactive” throughout. The max activation in assay [8] is 7.16%.

For `CCS(=O)(=O)c1ccc(OC)c(C(=O)OC)c1`, the call in [1] and in [5] was inactive. Moreover, the Potency result in [2], in assay [3], in assay [4], in [6] and in [7] was “inactive” each time.

On to `c1ccc(CC2=NCCN2)cc1`, for which the compound was called inactive in assay [1] and in [5]. Moreover, the Potency result in [2], in assay [3], in assay [4], in [6], in assay [7] and in assay [9] was “inactive” each time. For the same compound, in assay [10], the Potency entry is “inactive”. For the same compound, the max activation in assay [8] was -1.57%.

For `Cc1cc(O)cc2c1O[C@](C)(CCC[C@H](C)CCC[C@H](C)CCCC(C)C)CC2`, the call in [1] and in [5] was inactive. Moreover, the Potency result in [2], in [3], in assay [4], in assay [6], in assay [7] and in [9] was “inactive” each time. The Potency result in assay [10] is “inactive”. Besides, in assay [8], the max activation was -2.13%.

Regarding `Nc1ccc(S(=O)(=O)Nc2ccnn2-c2ccccc2)cc1`, the activation was -0.182% [at 11.8 µM] in assay [1] and -6.08% [at 19 µM] in [7]. Also, the activity change, negative = cytotoxicity in assay [2] was -0.0622% [at 19 µM]; in assay [6] it was -0.388% [at 19 µM]. For the same compound, the caspase activation in assay [3] was 0.58% [at 19 µM]. The Potency result in assay [4], in assay [9] and in [10] was “inactive” throughout. Besides, the caspase-3/7 activation in [5] is 1.89% [at 19 µM]. For the same compound, the max activation in [8] was 8.45%.

As to `O=C(O)Cc1ccc(CCNS(=O)(=O)c2ccc(Cl)cc2)cc1`, the result in assay [1] and in [5] was inactive. The Potency result in [2], in assay [3], in [4], in assay [6], in [7] and in assay [9] was “inactive” in each case. In assay [10], the Potency result is “inactive”. The max activation in assay [8] is -10%.

In the case of `C=C(C)CS(=O)(=O)O`, the compound was called inactive in assay [1] and in [5]. Besides, the Potency result in assay [3], in [4], in assay [6] and in assay [7] was “inactive” in each case.

With `COc1cc(C(=O)N2CCCCCCC2)cc(OC)c1OC`, the compound was classed as inactive in assay [1] and in assay [5]. Further, the Potency entry in [2], in assay [3], in assay [4] and in assay [6] was “inactive” in each case. In assay [8], the max activation was -0.931%. Moreover, the Potency in assay [10] was 15.8 µM (active).

As for `COc1nc(N)nc2c1ncn2[C@@H]1O[C@H](CO)[C@@H](O)[C@@H]1O`, the call in assay [1] and in [5] was inactive. Besides, the Potency entry in [3], in [4] and in [6] was “inactive” throughout.

For `CC(C)CCCC(C)N` (stereo not drawn), the outcome in assay [1] and in assay [5] was inactive. Besides, the Potency result in [2], in assay [3], in assay [4], in [6], in assay [9] and in assay [10] was “inactive” in each case. Moreover, the max activation in assay [8] is -5.35%.

Take `CCO[Si](CCC1CCC2OC2C1)(OCC)OCC` (stereo not drawn): the compound was classed as inactive in [1] and in assay [5]. Also, the Potency result in assay [3], in assay [4], in [6] and in assay [7] was “inactive” each time.

On to `Cn1c(N)c(N=O)c(=O)n(C)c1=O`, for which the outcome in assay [1] and in assay [5] was inactive. Moreover, the Potency entry in assay [3], in assay [4], in assay [6] and in assay [7] was “inactive” each time.

For the compound `CN(C)CCCSc1ccccc1NC(=O)/C=C/c1ccccc1`, the outcome in [1] and in assay [5] was inactive. For the same compound, the Potency result in assay [2], in [3], in assay [4], in assay [6] and in assay [9] was “inactive” in each case. In assay [8], the max activation was 2.69%.

As to `NS(=O)(=O)c1cc2c(cc1Cl)NC(C1CC3C=CC1C3)NS2(=O)=O` (stereo not drawn), the call in assay [1] and in assay [5] was inactive. Moreover, the Potency result in assay [3], in [4], in assay [6] and in assay [7] was “inactive” each time.

As for `COC(C)(C)CCCC(C)CC=O` (stereo not drawn), the compound was classed as inactive in assay [1] and in assay [5]. Besides, the Potency result in [2], in assay [3], in [6] and in assay [7] was “inactive” throughout.
